# Measured values from the supplement of paper PMC3545927.
# Some of the results follow. The hit rate among all sequences tested is not known here.
# Target: furin, P09958
# Assay: furin cleavage Z-score vs untreated control; higher = more cleavage, active = 3.5 or more, inactive = 1 or less, 8 variable residues between constant flanks
# Summary of the method: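 Magnetic beads held 8-mer peptides by the N-terminus, each fused to a cDNA oligonucleotide, and purified furin was added for 7.5, 15 or 30 min. Released DNA was sequenced after PCR adapter tagging. The cleavage Z-score is the log count relative to furin-free reactions, lowess-adjusted and divided by median absolute deviation.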
# 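Also: purified furin at 1:10 enzyme:substrate in 50 mM HEPES pH 7.5.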
# Sequence of furin, P09958 (P09958 whole entry): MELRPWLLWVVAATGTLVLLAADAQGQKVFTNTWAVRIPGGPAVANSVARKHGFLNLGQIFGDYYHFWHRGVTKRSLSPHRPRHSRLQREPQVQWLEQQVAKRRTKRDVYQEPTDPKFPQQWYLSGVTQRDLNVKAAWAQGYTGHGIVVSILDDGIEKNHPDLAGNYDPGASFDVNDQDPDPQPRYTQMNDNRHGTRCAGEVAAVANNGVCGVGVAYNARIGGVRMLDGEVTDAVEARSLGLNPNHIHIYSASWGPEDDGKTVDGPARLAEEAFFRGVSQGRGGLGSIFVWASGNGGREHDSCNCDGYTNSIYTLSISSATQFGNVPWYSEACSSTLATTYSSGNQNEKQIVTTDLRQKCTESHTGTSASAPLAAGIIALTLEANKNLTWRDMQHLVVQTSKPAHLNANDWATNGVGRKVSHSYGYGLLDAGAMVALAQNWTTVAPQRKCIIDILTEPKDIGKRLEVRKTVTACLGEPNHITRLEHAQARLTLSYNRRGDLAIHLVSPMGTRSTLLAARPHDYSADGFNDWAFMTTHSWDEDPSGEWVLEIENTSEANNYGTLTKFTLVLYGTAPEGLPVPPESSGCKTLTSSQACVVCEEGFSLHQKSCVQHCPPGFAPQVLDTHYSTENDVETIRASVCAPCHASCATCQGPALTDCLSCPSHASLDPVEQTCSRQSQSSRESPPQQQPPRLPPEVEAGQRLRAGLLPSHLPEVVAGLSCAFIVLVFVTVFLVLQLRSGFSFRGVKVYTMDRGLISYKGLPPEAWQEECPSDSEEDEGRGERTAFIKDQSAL
Sequence,furin cleavage Z-score (7.5 min),furin cleavage Z-score (15 min),furin cleavage Z-score (30 min)
CARVRRAAQAAGNASASA [FS-2535],8.23 (active),7.6 (active),6.83 (active)
CARALRSLDLAGNASASA [FS-2325],3.52 (active),2.8,4.65 (active)
CATTPCSGKWAGNASASA [HC1914],-1.59 (inactive),1.19,-1.38 (inactive)
CAPPQPEYDLAGNASASA [HC1547],-0.102 (inactive),2.02,-0.964 (inactive)
CAVQARDLGPAGNASASA [FS-1874],-2.04 (inactive),-0.417 (inactive),-1.57 (inactive)
CAEVVTSTWCAGNASASA [HC2260],-0.517 (inactive),2.75,0.14 (inactive)
CARVRRRLDLAGNASASA [FS-2843],2.08,5.18 (active),6.19 (active)
CARVRRAAAEAGNASASA [FS-2104],12.4 (active),11.6 (active),8.72 (active)
CAASKVKANLAGNASASA [HC1408],2.23,1.5,-1.01 (inactive)
CARETRSFTKAGNASASA [FS-1699],-0.268 (inactive),-1.13 (inactive),0.163 (inactive)
CARETRYVELAGNASASA [FS-2918],0.274 (inactive),0.951 (inactive),1.86
CAHKKRSARDAGNASASA [FS-1338],9.15 (active),11 (active),8.17 (active)
CARETRSARDAGNASASA [FS-186],4.31 (active),4.67 (active),5.64 (active)
CAAYALDTEVAGNASASA [HC564],-0.288 (inactive),-0.347 (inactive),0.258 (inactive)
CAMEECSQALAGNASASA [HC1743],1.12,0.147 (inactive),0.968 (inactive)
CARTKKSSVQAGNASASA [FS-1841],0.0621 (inactive),-0.697 (inactive),-0.462 (inactive)
CARTKRSWVWAGNASASA [FS-2613],2.5,3.65 (active),6.25 (active)
CARTKRSSTTAGNASASA [FS-3108],6.96 (active),8.23 (active),7.55 (active)
CADTEVVTSTAGNASASA [HC2298],-0.856 (inactive),-0.105 (inactive),-0.202 (inactive)
CARTKRHRSTAGNASASA [FS-2829],2.1,4.17 (active),5.45 (active)
CAPSKRGNSTAGNASASA [FS-2877],-0.745 (inactive),-0.0005 (inactive),0.164 (inactive)
CARTRRISQTAGNASASA [FS-2468],-0.0765 (inactive),0.134 (inactive),0.486 (inactive)
CARACRGVTTAGNASASA [FS-2880],0.00727 (inactive),-0.299 (inactive),0.871 (inactive)
CARTKRFSHTAGNASASA [FS-2827],1.99,3.53 (active),5.48 (active)
CARTRRSWVWAGNASASA [FS-2385],0.299 (inactive),-0.875 (inactive),3.19
CARTKRGWMWAGNASASA [FS-2828],-0.833 (inactive),1.19,3.46
